Shiga inhibitor = inhibitors of Shiga toxin in Vero cells. inhibition, % at 38.7 µM. 290,000 tested, 9.2% active. Vero cells, Shiga toxin protein synthesis inhibition reporter; in the data active = inhibition mostly above about 28%, no sharp cut-off; inactive = mostly below about 43%; note: 0% is about no effect
NS1 function inh = inhibitors of influenza NS1 protein function | Potency, µM (doses to about 46.1 µM), inactives show at the top dose activity, positive = more growth | 270,000 tested, 0.4% active; note: potency is the fitted concentration of half-maximal effect; actives are rising curves; nearly all actives have a fitted effect of over 50% in size
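S. cerevisiae expressing influenza A NS1, grown in glucose, washed, then diluted 1:100 into pH 6.0 -URA galactose medium with 23 nl compound. Growth recovery read as OD600; NS1-free strain serves as control.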
Cycloheximide cs = counter-screen hit for Shiga toxin inhibitors, cycloheximide | 300,000 tested, 12% active | cell reporter, cycloheximide protein synthesis inhibition counterscreen | AID 2314 | max response, %; in the data active = max response mostly above about 13%, no sharp cut-off; inactive = mostly below about 14%; note: read at 38.3 µM for the half of the compounds with a filed dose; 0% is about no effect
SARS PLP yeast = SARS-CoV PLP inhibition in yeast; S. cerevisiae expressing SARS-CoV PLpro, growth rescue; Potency, µM (top dose mostly 32.9 µM), for the others: top-dose activity, positive = growth rescue, usual class: activators; 330,000 tested, 0.19% active; note: potency is the fitted concentration of half-maximal effect; 0% is about no effect; nearly all actives have a fitted effect of over 55% in size
An asterisk follows results filed as active; ? = inconclusive; . = no result given; + = active, no number. The list is not random: actives were taken first. Their share in the collection is about 12%. Unless noted, calls come from the whole dose curve.

SMILES | Shiga inhibitor | NS1 function inh | Cycloheximide cs | SARS PLP yeast
O=c1[nH]c(C2CC2)nc2sc3c(c12)CCCC3 | -1 | -6% | -2 | -2%
Cc1cccc2c1N(CCCOc1ccccc1)C(=O)C2=O | 1 | -121% | -3 | -35%
O=C1c2ccccc2C(Nc2ccc3c(c2)OCO3)N1Cc1ccc2c(c1)OCO2 (stereo not given) | 20 | -43% | 38* | -27%
Cc1ccc(C)c(NC(=O)CN(C)C(=O)c2ccccc2Cc2ccccc2)c1 | . | . | . | 4%
Cc1ccc2c(c1)[C@H]1[C@H](CO2)[C@H](c2ccccc2)[C@]2(C)C(=O)Nc3cc(F)ccc3C(=O)N12 | . | . | . | -15%
COc1ccc(NC(=O)CSCC(=O)N(C)CCOc2ccc(Cl)cc2)cc1 | . | . | . | -3%
COc1ccc(-c2ccnc3c(Br)c(C)nn23)cc1 | . | . | . | -2%
Cc1ccc(-n2cnc3cc(NCc4cccs4)ccc32)cc1 | 100* | -88% | 53* | -32%
Cc1ccn(S(=O)(=O)c2ccc3oc(=O)ccc3c2)n1 | -12 | -22% | -6 | -18%
COc1ccc(/C=C/c2cc(OC)cc(=O)o2)cc1 | 86* | . | 49* | .
COc1ccc(N=C2S/C(=C\c3ccc(C)s3)C(=O)N2CC(C)C)cc1 | -8 | 8% | 1 | 3%
CCCCC(c1nnnn1CS(=O)(=O)c1ccc(C)cc1)N1CCN(c2ccccc2)CC1 (stereo not given) | -14 | 7.1µM* | -2 | -14%
COc1cc(C(=O)Nc2ccc(C)cc2)c2ccccc2n1 | -11 | 3% | -3 | -4%
COCCCn1nnnc1SCC(=O)Nc1nc2ccccc2s1 | -4 | 7% | 10 | 2%
CC1(C)NC(=O)N(CCSc2ccc(Cl)cc2)C1=O | 15 | -6% | -3 | 1%
Cc1ccc(-c2cc(C(=O)NCCCN3CCOCC3)no2)cc1 | -8 | 2% | -2 | 2%
O=C(CSc1nnc(-c2ccco2)o1)N1CCCCC1 | 66* | 6% | 25* | -1%
CC1CCC(NC(=O)COC(=O)CCC(=O)c2ccc(Cl)s2)CC1 (stereo not given) | . | . | . | 2%
Cc1cc(C)cc(NC(=O)c2sc3nc(C)cc(C)c3c2N)c1 | 118* | -8% | 25* | -7%
Cc1ccc(-c2nsc(SCC(=O)NCC3CCCO3)n2)cc1 (stereo not given) | 56* | . | 19 | -1%
O=C(CSc1nnc(-c2ccccc2Cl)o1)N1CCOCC1 | 93* | 8% | 36* | -1%
COc1cc(/C=C/C(=O)c2cccc([N+](=O)[O-])c2)cc(OC)c1OC | -18 | -5% | -3 | 4%
CCOc1ccc(C(=O)Nc2ccccc2OC(F)F)cc1 | 65* | . | 10 | -1%
Cc1cccc(NC(=O)CSc2nnc(-c3ccccc3C)o2)c1 | 69* | -4% | 37* | 6%
O=C1NCC(O)=C1C=NC12CC3CC(CC(C3)C1)C2 | -13 | 16% | -3 | 2%
SMILES | Shiga inhibitor | NS1 function inh | Cycloheximide cs | SARS PLP yeast
CC(=O)N1CCc2cc(NC(=O)c3ccc(C)cc3)ccc21 | 47* | -10% | 34* | -3%
CCOc1cc(C(=O)NCCOC)ccc1OC | -13 | 0% | -1 | -1%
O=S(=O)(Cc1ccccc1)NCc1cccnc1 | -8 | -7% | -2 | -7%
CCCCCC(=O)Nc1ccc(-c2csc(C)n2)cc1 | 77* | 1% | 46* | -20%
O=C(COc1ccccc1)Nc1cccc(-c2nn[nH]n2)c1 | -9 | 6% | 2 | 1%
COc1cc(OC)cc(-c2nc(-c3ccccc3)no2)c1 | 55 | 4% | 17* | -2%
Cc1ccc(/C(N)=N/OC(=O)c2ccc3ccccc3c2)cc1 | 10 | -32% | 12 | -14%
N=C1C(c2nc3ccccc3s2)=C(O)CN1NC(=O)c1ccco1 | -10 | -1% | -2 | 1%
Oc1[nH]c2ccccc2c1N=Nc1ccccc1F | 125* | 3% | 21* | 12%
CCN(CC)S(=O)(=O)c1cc(C(=O)Nc2ccccc2[N+](=O)[O-])ccc1Cl | 41* | 7% | 27* | 14%
O=C(COc1ccc(Br)cc1CO)Nc1ccccc1 | 159 | -31% | 27* | -4%
Cc1ccc(CN(CC2CCCO2)C(=O)CN2C(=O)C(C(C)C)Oc3ccccc32)o1 (stereo not given) | 22 | -11% | -4 | 1%
COc1ccc(CN(C)C(=O)COC(=O)c2cnc(Cl)c(Cl)c2)cc1 | . | . | . | -6%
Cc1ccc(C)c(S(=O)(=O)N2CCN(CC(=O)N3CCc4ccccc4C3)CC2)c1 | -8 | -14% | 13 | 5%
O=C(NC1CCCCC1)C(c1cccnc1)N(CCc1ccccc1)C(=O)Cc1cccs1 (stereo not given) | -4 | -2% | -4 | -4%
Cc1cc(C)n(-c2ccc(C(=O)Nc3ccc(S(=O)(=O)NCc4ccco4)cc3)cc2)n1 | 29 | -2% | 22* | 5%
Cc1ccc(CCC(=O)Nc2ccc(C#N)cc2)o1 | 0 | -4% | -8 | -2%
CCn1c(CNC(C)=O)nnc1SCC(=O)c1ccc(Br)cc1 | 13 | ? | 3 | -5%
[Cu].[NH-][C@H](CC(=O)O)C(=O)O.[NH-][C@H](CC(=O)O)C(=O)O | . | -6% | . | .
S=C1Cc2ccccc2N1 | 45 | -73% | 25 | -20%
Cn1cc(Br)c(C(=O)NNC(=O)c2ccccc2)n1 | -1 | 6% | 1 | -26%
O=[N+]([O-])c1cccc2ccc(/C=C/c3cccc(Br)c3)nc12 | 70* | 3% | 42* | 4%
Cc1ccc(Nc2nc(C(=O)NCC3CCCO3)cs2)cc1 (stereo not given) | 51* | -53% | 24* | -1%
O=C(O)c1ccc(-c2nc(-c3ccc(Cl)cc3)cs2)cc1 | 81* | . | 32* | -4%
CC(C)(C)C(=O)Nc1ccc2oc(-c3cc(F)c(F)cc3Cl)nc2c1 | 59 | -10% | 42* | -23%
SMILES | Shiga inhibitor | NS1 function inh | Cycloheximide cs | SARS PLP yeast
Cc1cccc(C)c1NC(=O)CNC(=O)CNC(=O)c1ccc2c(c1)OCO2 | . | . | . | -3%
O=C(Nc1cccc2ccccc12)NC(Cc1ccccc1)C(=O)O (stereo not given) | -11 | 2% | -1 | 1%
c1ccc(C2=Nc3ccccc3OC2)cc1 | 43 | -34% | 21* | -31%
Cc1c(Br)c(C(=O)NNC(=O)c2ccc(C(C)(C)C)cc2)nn1C | 33 | -3% | 27* | 2%
CCOC(=O)N/N=C\c1ccc(OC(=O)c2ccc3c(c2)OCO3)cc1 | 35 | . | 42* | -2%
Cc1cc(C)cc(N=c2c([N+](=O)[O-])nn(-c3ccc4c(c3)OCCO4)n2O)c1 | 18 | . | 17* | -1%
Cc1ccc(O)c(N=Nc2ccc(S(=O)(=O)N3CCCC3)cc2)c1 | 42* | -6% | 27* | 1%
CCc1ccc(NS(=O)(=O)c2cccc3nsnc23)cc1 | -9 | -1% | -1 | 6%
O=C(O/N=C(\c1ccccc1)c1ccccn1)c1cccc2ccccc12 | 12 | -66% | 14* | -87%
CCCS(=O)(=O)NCc1cn2c(C)csc2n1 | 49* | ? | 32* | 4%

From PubChem BioAssay
